Our source for the Potency values is PubChem BioAssay (NCATS).

Test [1] has as its target Cytochrome P450 1A2 (Homo sapiens) (UniProt P05177). Briefly: p450-cyp1a2 (AID 410; calls by dose curve; further: potency means the concentration at half of the fitted maximal effect). The method in brief:
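Luminescent demethylation readout: Luciferin-ME (100uM, equal to Km) turned over by 20nM CYP1A2 for 60 min at room temperature after NADPH regeneration addition, following 10 min compound preincubation. Normalization used 57 uM furafylline as full inhibition.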

Test [2] addresses Cytochrome P450 2D6 (Homo sapiens) (UniProt P10635). Put plainly: qHTS Assay for Inhibitors and Substrates of Cytochrome P450 2D6 (AID 891). Further: potency means the concentration at half of the fitted maximal effect; nearly all actives have a fitted effect of over 60% in size. The method in brief: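 Luminescent read-out of luciferin formed by 5 nM human CYP2D6 demethylating 30 uM Luciferin-ME EGE (Km level) over 60 min at room temperature after NADPH regeneration addition. Data normalized to full inhibition by 1.43 uM quinidine.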
In general terms: Quantitative high-throughput screening tests each substance at several concentrations.

A short description of test [3]: S16 Schwann cell PMP22 intronic element firefly luciferase assay (AID 624032). Further: nearly all actives have a fitted effect of over 30% in size. The method, boiled down:
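Rat S16 Schwann cells stably carrying firefly luciferase driven by a PMP22 intronic element, in 10% FBS, treated 24 h at 37 C. ONE-Glo luminescence normalized to PTC124 control and DMSO (0%); curves classed by r2, magnitude and activity.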

Test [4] deals with 7G8. Briefly: qHTS profiling for inhibitors of Plasmodium falciparum proliferation (AID 504749). Further: nearly all actives have a fitted effect of over 60% in size. Further: potency means the concentration at half of the fitted maximal effect. Particulars: P. falciparum in erythrocytes, SYBR Green DNA, 72 h; series mostly up to 12.8 µM. The method, boiled down:
(§1)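 Each compound contacts P. falciparum-infected red blood cells for 72 h at 37 C; lysis buffer (Tris, EDTA, saponin, Triton X, SYBR Green I) is added and fluorescence measured next morning; values normalized to controls.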

Test [5] concerns DFO2036. The description is as above. As to conditions: P. falciparum in erythrocytes, SYBR Green DNA, 72 h; series mostly up to 12.8 µM. The method, boiled down:
as §1

Test [6] relates to TAB109. The description is as above. As to conditions: P. falciparum in erythrocytes, SYBR Green DNA, 72 h; series mostly up to 12.8 µM. The method in brief: as §1
Test [7] deals with CP335. The description is as above. Particulars: P. falciparum in erythrocytes, SYBR Green DNA, 72 h; series mostly up to 12.8 µM. The method, boiled down: as §1
Test [8] deals with Cytochrome P450 2C9 (Homo sapiens) (UniProt P11712). Briefly: qHTS Assay for Inhibitors and Substrates of Cytochrome P450 2C9 (AID 883). Further: nearly all actives have a fitted effect of over 60% in size. The method, boiled down:
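Signal: luciferase luminescence reporting luciferin produced by CYP2C9. Conditions: 10nM enzyme, Luciferin-H 100uM at KM, 25mM KPO4, 37C, 60 min NADPH-driven reaction. Reference: 57uM sulphaphenazole as 100% inhibition.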

Results filed as inconclusive are left out. Activity calls are given as the source filed them. Unless noted, the call rests on the fitted dose curve; in most records, active means well fitted curve in the direction sought with a large enough effect; inconclusive means small, poorly fitted or top-dose-only effect, or another doubt; inactive means no such curve, though single readings can be large; an effect the other way counts as inactive or inconclusive.

Chain of Cytochrome P450 1A2 (Homo sapiens) (P05177 whole entry, looked up): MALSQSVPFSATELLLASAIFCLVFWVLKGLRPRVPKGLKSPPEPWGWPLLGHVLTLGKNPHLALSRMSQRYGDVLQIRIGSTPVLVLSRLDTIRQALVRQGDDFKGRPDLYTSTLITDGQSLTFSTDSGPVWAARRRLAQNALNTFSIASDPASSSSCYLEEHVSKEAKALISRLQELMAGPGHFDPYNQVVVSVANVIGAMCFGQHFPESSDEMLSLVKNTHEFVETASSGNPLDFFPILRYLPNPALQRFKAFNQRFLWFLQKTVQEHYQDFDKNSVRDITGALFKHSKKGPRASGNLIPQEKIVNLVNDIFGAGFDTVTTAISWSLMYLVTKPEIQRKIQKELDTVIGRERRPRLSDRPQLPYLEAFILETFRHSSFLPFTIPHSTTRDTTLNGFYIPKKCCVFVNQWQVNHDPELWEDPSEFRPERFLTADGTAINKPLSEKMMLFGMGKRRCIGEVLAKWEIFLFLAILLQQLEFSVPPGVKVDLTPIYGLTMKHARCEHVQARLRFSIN
Chain of Cytochrome P450 2D6 (Homo sapiens) (P10635 whole entry, looked up): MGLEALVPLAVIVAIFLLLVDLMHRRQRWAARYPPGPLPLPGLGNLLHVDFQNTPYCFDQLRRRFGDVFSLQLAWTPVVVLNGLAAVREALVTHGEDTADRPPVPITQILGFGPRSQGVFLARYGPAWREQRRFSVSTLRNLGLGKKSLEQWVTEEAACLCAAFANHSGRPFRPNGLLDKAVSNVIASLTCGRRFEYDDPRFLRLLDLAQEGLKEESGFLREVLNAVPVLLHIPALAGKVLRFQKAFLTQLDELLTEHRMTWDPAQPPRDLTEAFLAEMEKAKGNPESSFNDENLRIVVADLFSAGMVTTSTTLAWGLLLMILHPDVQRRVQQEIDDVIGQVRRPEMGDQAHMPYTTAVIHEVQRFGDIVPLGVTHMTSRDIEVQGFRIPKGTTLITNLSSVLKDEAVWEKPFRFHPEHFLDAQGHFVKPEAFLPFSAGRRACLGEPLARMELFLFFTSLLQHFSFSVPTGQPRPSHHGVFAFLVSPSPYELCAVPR
Chain of Cytochrome P450 2C9 (Homo sapiens) (P11712 whole entry, looked up): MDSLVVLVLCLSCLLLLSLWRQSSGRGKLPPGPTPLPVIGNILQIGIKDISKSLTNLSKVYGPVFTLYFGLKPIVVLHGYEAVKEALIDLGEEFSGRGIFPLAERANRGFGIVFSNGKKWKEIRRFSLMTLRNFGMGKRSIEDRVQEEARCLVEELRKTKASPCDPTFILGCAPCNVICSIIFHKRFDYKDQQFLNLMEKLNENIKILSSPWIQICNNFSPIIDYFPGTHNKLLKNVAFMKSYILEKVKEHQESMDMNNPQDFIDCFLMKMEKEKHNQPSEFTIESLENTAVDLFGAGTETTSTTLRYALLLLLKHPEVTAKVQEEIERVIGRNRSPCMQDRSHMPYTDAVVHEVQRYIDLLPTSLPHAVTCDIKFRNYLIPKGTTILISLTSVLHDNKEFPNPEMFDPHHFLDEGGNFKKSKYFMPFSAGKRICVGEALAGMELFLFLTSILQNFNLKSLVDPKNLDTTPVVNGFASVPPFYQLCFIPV

As to `CN1CCN([C@@H](c2ccccc2)c2ccc(Cl)cc2)CC1`, the Potency entry in test [1], in test [3], in test [5] and in test [6] was “inactive” in each case. Besides, the Potency in test [2] is 2 µM (active); in test [4], 3.16 µM (active).

For the compound `CN1CCC[C@@H](CC2c3ccccc3Sc3ccccc32)C1`, the Potency result in test [1] and in test [7] was “inactive” throughout. The values for the Potency in test [2] and in test [4] were 0.316 µM (active) and 3.98 µM (active), respectively.

Take `C[C@@H](Cc1cccc(C(F)(F)F)c1)NCCOC(=O)c1ccccc1`: the Potency in test [1] was 0.794 µM (active); in test [2] it was 0.0158 µM (active). In addition, in test [8], the Potency result is “inactive”.
